# Results as given in the supplement of paper PMC8728848.
# The entries come from a sample that favours the strongest signals as a whole.
# Assays:
# Experiment in all cases: glycan array binding signal (z-score within array); higher = stronger binding
# Conditions in all cases: glycan notation: IUPAC condensed, linker removed
# [1] = molecular target: Fuc(a1-2)Gal(b1-3)GalNAc(b1-3)Gal
# Summary of the method: (§1)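 Columns mapping to the same glycan were averaged after glycan names were converted to IUPAC-condensed notation. The data come from 3228 arrays in the Consortium for Functional Glycomics database, limited to those with an available protein sequence. Binding is reported as a within-array Z-score averaged across arrays of one protein sequence and across linkers.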
# [2] = molecular target: Fuc(a1-2)Gal(b1-3)[Fuc(a1-4)]GlcNAc
# Summary of the method: as §1
# [3] = molecular target: Fuc(a1-2)Gal(b1-4)Glc
# Summary of the method: as §1
# [4] = molecular target: Fuc(a1-2)Gal(b1-4)GlcNAc(b1-3)Gal(b1-4)GlcNAc
# Summary of the method: as §1
# [5] = molecular target: Fuc(a1-2)Gal(b1-4)[Fuc(a1-3)]GalNAc(b1-3)Gal(b1-4)[Fuc(a1-3)]GlcNAc
# Summary of the method: as §1
# [6] = molecular target: Fuc(a1-2)[Gal(a1-3)]Gal
# Summary of the method: as §1
# [7] = molecular target: Fuc(a1-2)[Gal(a1-3)]Gal(b1-4)Glc
# Summary of the method: as §1
# [8] = molecular target: Fuc(a1-2)[GalNAc(a1-3)]Gal(b1-3)GlcNAc
# Summary of the method: as §1
# [9] = molecular target: Fuc(a1-3)GlcNAc
# Summary of the method: as §1
# [10] = molecular target: Gal(a1-3)[Gal(a1-4)]Gal(b1-4)GlcNAc
# Summary of the method: as §1
# [11] = molecular target: Gal(a1-4)Gal(b1-4)GalNAc
# Summary of the method: as §1
# [12] = molecular target: Gal(b1-3)[GlcNAc(b1-6)]GalNAc
# Summary of the method: as §1
# [13] = molecular target: Gal(b1-4)GlcNAc
# Summary of the method: as §1
# [14] = molecular target: Gal3S(b1-4)Glc6S
# Summary of the method: as §1
# [15] = molecular target: Gal3S6S(b1-4)GlcNAc6S
# Summary of the method: as §1
# [16] = molecular target: Gal6S(b1-4)Glc6S
# Summary of the method: as §1
# [17] = molecular target: GalNAc(a1-3)Gal
# Summary of the method: as §1
# [18] = molecular target: Glc(a1-4)Glc
# Summary of the method: as §1
# [19] = molecular target: GlcNAc(b1-2)Gal(b1-3)GlcNAc
# Summary of the method: as §1
# [20] = molecular target: Man(a1-2)Man(a1-2)Man(a1-3)Man
# Summary of the method: as §1
# [21] = molecular target: Man(a1-2)Man(a1-2)Man(a1-3)[Man(a1-2)Man(a1-6)[Man(a1-3)]Man(a1-6)]Man(b1-4)GlcNAc(b1-4)GlcNAc
# Summary of the method: as §1
# [22] = molecular target: Man(a1-3)[Man(a1-6)]Man
# Summary of the method: as §1
# [23] = molecular target: Neu5Ac(a2-3)Gal(b1-3)[Fuc(a1-4)]GlcNAc
# Summary of the method: as §1
# [24] = molecular target: Neu5Ac(a2-3)Gal(b1-4)[Fuc(a1-3)]GlcNAc6S
# Summary of the method: as §1
# [25] = molecular target: Neu5Ac(a2-3)[GalNAc(b1-4)]Gal(b1-4)Glc
# Summary of the method: as §1
# [26] = molecular target: Fuc(a1-2)Gal(b1-3)GalNAc(b1-4)[Neu5Ac(a2-3)]Gal(b1-4)Glc
# Summary of the method: as §1
# [27] = molecular target: Fuc(a1-2)Gal(b1-4)GlcNAc
# Summary of the method: as §1
# [28] = molecular target: Fuc(a1-2)[GalNAc(a1-3)]Gal(b1-4)[Fuc(a1-3)]GlcNAc
# Summary of the method: as §1
# [29] = molecular target: Fuc(a1-2)[GalNAc(a1-4)]Gal(b1-4)GlcNAc
# Summary of the method: as §1
# [30] = molecular target: Gal(a1-2)Gal
# Summary of the method: as §1
# [31] = molecular target: Gal(b1-3)[Fuc(a1-4)]GlcNAc(b1-3)Gal(b1-4)[Fuc(a1-3)]GlcNAc
# Summary of the method: as §1
# [32] = molecular target: Gal(b1-4)GlcNAc(b1-3)Gal(b1-4)GlcNAc(b1-3)Gal(b1-4)GlcNAc
# Summary of the method: as §1
# [33] = molecular target: Gal(b1-4)GlcNAc(b1-6)Gal(b1-4)GlcNAc(b1-6)GalNAc
# Summary of the method: as §1
# [34] = molecular target: Gal(b1-4)GlcNAc(b1-6)GalNAc
# Summary of the method: as §1
# [35] = molecular target: Gal3S(b1-3)GalNAc
# Summary of the method: as §1
# [36] = molecular target: Gal3S(b1-4)GlcNAc6S
# Summary of the method: as §1
# [37] = molecular target: Gal4S6S(b1-4)GlcNAc
# Summary of the method: as §1
# [38] = molecular target: GlcA(b1-3)Gal
# Summary of the method: as §1
# [39] = molecular target: GlcNAc(b1-2)Man(a1-3)[GlcNAc(b1-2)Man(a1-6)]Man(b1-4)GlcNAc(b1-4)GlcNAc
# Summary of the method: as §1
# [40] = molecular target: GlcNAc(b1-4)GlcNAc(b1-4)GlcNAc(b1-4)GlcNAc(b1-4)GlcNAc(b1-4)GlcNAc
# Summary of the method: as §1
# [41] = molecular target: GlcNAc(b1-6)GalNAc
# Summary of the method: as §1
# [42] = molecular target: Man(a1-2)Man(a1-3)[Man(a1-6)]Man(a1-6)[Man(a1-2)Man(a1-3)]Man(b1-4)GlcNAc(b1-4)GlcNAc
# Summary of the method: as §1
# [43] = molecular target: Neu5Ac(a2-3)Gal(b1-3)GalNAc(b1-3)Gal(b1-4)GlcNAc
# Summary of the method: as §1
# [44] = molecular target: Neu5Ac(a2-3)Gal(b1-4)[Fuc(a1-3)]GlcNAc(b1-3)Gal
# Summary of the method: as §1
# [45] = molecular target: Neu5Ac(a2-3)[Neu5Ac(a2-6)]GalNAc
# Summary of the method: as §1
# [46] = molecular target: Neu5Gc(a2-6)GalNAc
# Summary of the method: as §1
binder,measurement,setting,value
"TLEC1 (Arabidopsis thaliana), Q9C5Q9 (protein) MSGASSVSSICSSNVSLIPTGPQVFINFRGKDLRKGFMSFLKPALKKEKINVFIDEQEERGKYLISLFDTIGESKIALVIFSEGYCESHWCMDELVKIKEYMDQNRLIIIPIFYRLDLDVVKDLTGKFGDNFWDLVDKYQPEPKKLHKWTEALFSVCELFSLILPKHSDISDRDFVKSIVKAVKKVQKNFFQRRNGEIEYQDFSVPACKLTITMHESPNEEAVQVTVLNEFYQMKNQSPVPSYEFKFWVDLTRPKGNVFMIDARDLSIAWSEDSNHWTWLPLPNQNSNESVMEIAFLKSASWLDVAGKFDTRYLTPRTRYEVVFVVKLEYTFEWETLVKLKLDLPNTWEKPQEQSVDMFDYISDQWLDIPVGEFTTSKKNVGEISFAMYEHECQLWKSGLFVKGVTIRPKY",glycan array binding signal (z-score),[1],0.538
same,glycan array binding signal (z-score),[2],-0.075
same,glycan array binding signal (z-score),[3],1.08
same,glycan array binding signal (z-score),[4],0.966
same,glycan array binding signal (z-score),[5],1.49
same,glycan array binding signal (z-score),[6],-0.268
same,glycan array binding signal (z-score),[7],-0.089
same,glycan array binding signal (z-score),[8],0.897
same,glycan array binding signal (z-score),[9],1.82
same,glycan array binding signal (z-score),[10],-0.228
same,glycan array binding signal (z-score),[11],-0.13
same,glycan array binding signal (z-score),[12],-0.317
same,glycan array binding signal (z-score),[13],-0.385
same,glycan array binding signal (z-score),[14],1.16
same,glycan array binding signal (z-score),[15],12.3
same,glycan array binding signal (z-score),[16],1.65
same,glycan array binding signal (z-score),[17],-0.288
same,glycan array binding signal (z-score),[18],-0.148
same,glycan array binding signal (z-score),[19],-0.386
same,glycan array binding signal (z-score),[20],-0.005
same,glycan array binding signal (z-score),[21],-0.509
same,glycan array binding signal (z-score),[22],-0.105
same,glycan array binding signal (z-score),[23],-0.525
same,glycan array binding signal (z-score),[24],-0.464
same,glycan array binding signal (z-score),[25],-0.46
"S100A12 (Homo sapiens), P80511 (protein) MTKLEEHLEGIVNIFHQYSVRKGHFDTLSKGELKQLLTKELANTIKNIKDKAVIDEIFQGLDANQDEQVDFQEFISLVAIALKAAHYHTHKE",glycan array binding signal (z-score),[1],1.87
same,glycan array binding signal (z-score),[26],-0.259
same,glycan array binding signal (z-score),[27],-0.748
same,glycan array binding signal (z-score),[6],-0.758
same,glycan array binding signal (z-score),[28],-0.154
same,glycan array binding signal (z-score),[29],-0.766
same,glycan array binding signal (z-score),[30],0.006
same,glycan array binding signal (z-score),[31],-0.056
same,glycan array binding signal (z-score),[32],-0.226
same,glycan array binding signal (z-score),[33],-0.768
same,glycan array binding signal (z-score),[34],-0.528
same,glycan array binding signal (z-score),[35],0.207
same,glycan array binding signal (z-score),[14],2.45
same,glycan array binding signal (z-score),[36],2.67
same,glycan array binding signal (z-score),[15],2.83
same,glycan array binding signal (z-score),[37],2.91
same,glycan array binding signal (z-score),[16],2.19
same,glycan array binding signal (z-score),[38],0.368
same,glycan array binding signal (z-score),[39],1.79
same,glycan array binding signal (z-score),[40],-0.158
same,glycan array binding signal (z-score),[41],-0.903
same,glycan array binding signal (z-score),[42],-0.256
same,glycan array binding signal (z-score),[43],-0.704
same,glycan array binding signal (z-score),[44],-0.943
same,glycan array binding signal (z-score),[45],0.727
same,glycan array binding signal (z-score),[46],-0.009
